Test results taken from PubChem BioAssay (NCI).
This is part of a sample that, as a whole, favours compounds with a hit. Of some 83,000 tested, about 20% had one in any assay.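 For each line, cells grew in 96-well plates with the test compound present at a single concentration for 48 hours.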 The source made the active and inactive calls.

The compounds below were run on LOX IMVI melanoma (assay: NCI-60 one-dose screen, 48 h (100 = growth as untreated, 0 = no growth, -100 = all killed)). Settings: 10 µM unless noted.
Procedure: Growth inhibition of the LOX IMVI human tumor cell line is measured as a screen for anti-cancer activity. Cells are grown in 96 well plates and exposed to the test compound for 48 hours. Compounds are tested at a single concentration, which is 10^-5 M for most compounds. The reported endpoint is percent growth (GI% or GIPRCNT), where numbers from 0 - 100% represent growth inhibition, and numbers from -100% - 0 represent cell death. For example, a value of 40 represents 60% growth inhibition. A value of 0 means no net growth occurred over the course of the experiment. A value of -40 indicates 40% of cells at the beginning of the experiment died by the end of the experiment. A value of -100 means all cells are dead at the end of the experiment.
NCI-60 Human Tumor Cell Lines Screen was performed using the standard one-dose NCI protocol, which is described in more detail at https://dtp.cancer.gov/discovery_development/nci-60/default.htm.
Compounds with GIPRCNT values below 10 were considered active. Activity score was based on GIPRCNT using the following formula: […]
Score is 0 for GIPRCNT values of 100 or above, 50 for GIPRCNT values of 0, and 100 for GIPRCNT values of -100.
With `CCOC(=O)c1cnc2ccccc2c1Cl` the growth was 86.2% (inactive). `Cc1cccc2c1NC(=O)C2(c1ccc(O)cc1)c1ccc(O)cc1` was tested, and the growth was 59.2% (inactive). In the case of `Cc1ccc(/C=C2\CN(C(=O)OC(C)(C)C)C/C(=C\c3ccc(C)cc3)C2=O)cc1`, the growth is reported as -63.2% (active). For `O=C1/C(=C/c2cccs2)SC(=S)N1CCCN1CCOCC1`, the growth was 89.1% (inactive). With `O=C(c1ccc(-c2nc(CSc3nc4ccccc4s3)no2)cc1)N1CCSCC1` the growth was 55.2% (inactive). `Fc1ccc(-c2nn(-c3ccccc3)cc2-c2nc3ccccc3o2)cc1` was tested, and the growth was 24.7% (inactive). `Cn1c(-c2ccc(Br)cc2)c(O)c(=O)c2c(F)cccc21` was tested, and the growth was 40.2% (inactive). In the case of `COc1cccc(CNc2ncnc3c2ncn3C2OC(CO)C(O)C2O)c1O` (stereo not given), the growth is reported as -0.915% (active). With `CC(C)(C)n1cc(-c2ccnc(NCCNS(=O)(=O)c3cccc(F)c3)c2)c(-c2ccccc2)n1` the growth was 85.1% (inactive). For `N#CC1=C(c2ccc(Cl)cc2)Nc2c(c(-c3ccc(Cl)cc3)nn2-c2ccccc2)C12C(=O)Nc1ccc(Cl)cc12` (stereo not given), the growth was 41.5% (inactive). In the case of `O=C1c2cccc(NCCN=Cc3cc(O)ccc3O)c2C(=O)c2c(NCCN=Cc3cc(O)ccc3O)cccc21`, the growth is reported as -44.9% (active). `COc1ccc2c3c([nH]c2c1)C(=O)c1nc(C)ccc1C3=O` was tested, and the growth was 19.1% (inactive). With `O=C(O)/C(=C\c1ccc(Cl)cc1)c1ccc(Cl)cc1` the growth was 95.2% (inactive). With `C=CCn1c(SCC(=O)Nc2ccc(C(=O)/C=C/c3cc4cc(OC)ccc4nc3Cl)cc2)nnc1-c1ccc(Br)cc1` the growth was 82.6% (inactive). For `N#Cc1c(N)nnn1Cc1cc(=O)oc2c1ccc1ccccc12`, the growth was 59.3% (inactive). With `COc1cc(CNS(=O)(=O)c2ccc(C)cc2)ccc1OCc1cn(-c2ccc(Br)cc2)nn1` the growth was 97.9% (inactive). With `COc1ccc(N2CCC(=O)NC2=S)cc1` the growth was 94.8% (inactive). With `O=S(=O)(Nc1ccc(Cl)cc1)c1ccc(-c2cnc(C3CC3)o2)cc1` the growth was 50.5% (inactive). In the case of `Cc1cnc(C(=O)NNc2nc3sc4c(c3c(=O)n2C)C(C)CCC4)cn1` (stereo not given), the growth is reported as -17.5% (active). For `COc1ccc(OC)c(C(=O)/C=C/c2cc3c(c(OC)c2OC)OCO3)c1`, the growth was 47.8% (inactive). With `COc1ccc(-c2nc(/C=C3\SC(=NCc4ccccc4)NC3=O)c3ccccn23)cc1` the growth was -76.4% (active). `CC1(C)CCC(S(=O)(=O)c2ccc3c(c2)/C(=N\O)c2cc(S(=O)(=O)N4CCC(O)(c5cccc(C(F)(F)F)c5)CC4)ccc2-3)CC1` was tested, and the growth was -86.1% (active). `CCCCCC(=O)OCC(=O)O[C@@H]1C[C@]2(C(C)C)O[C@@]1(C)[C@@H]1CC[C@@H](C)[C@H]1[C@@H]2OC(=O)/C=C/c1ccccc1` was tested, and the growth was 68.6% (inactive). For `O=c1oc2c(cnc3ccccc32)cc1-c1ccsc1`, the growth was 99.3% (inactive). With `CCn1cc(C(=O)N/N=C/c2cccs2)c(=O)c2cc(F)c(N3CCNC(C)C3)c(F)c21` (stereo not given) the growth was -84.1% (active). For `O=C(N/N=C/c1ccc(F)cc1)c1ccc(C(F)(F)F)nc1Nc1cccc(C(F)(F)F)c1`, the growth was -23.7% (active). For `COc1ccc(/C=C2\C(=O)N=C3N2NC(c2cc(Br)ccc2O)C=C(C)N3c2ccccc2)cc1` (stereo not given), the growth was 95% (inactive). In the case of `O=C1c2ccc3c4ccc5c6c(ccc(c7ccc(c2c37)C(=O)N1CCC[P+](c1ccccc1)(c1ccccc1)c1ccccc1)c64)C(=O)N(CCC[P+](c1ccccc1)(c1ccccc1)c1ccccc1)C5=O`, the growth is reported as 17% (inactive). `CCCCCCC1(C)NCCO1` (stereo not given) was tested, and the growth was 103% (inactive). In the case of `C=C(C)[C@@H]1CC[C@]2(C(=O)O)CC[C@]3(C)[C@H](CC[C@@H]4[C@@]5(C)C[C@@H](Cc6cn(CCO[C@@H]7O[C@H](COC(C)=O)[C@H](OC(C)=O)[C@H](OC(C)=O)[C@H]7OC(C)=O)nn6)[C@H](O)C(C)(C)[C@@H]5CC[C@]43C)[C@@H]12`, the growth is reported as 45.2% (inactive). For `CS(=O)(=O)Nc1cc(-c2ccc3ncnc(Nc4c(Cl)ccc5c4OCO5)c3c2)cnc1Cl`, the growth was -51.2% (active). For `c1cnc2[nH]cc(-c3csc(-c4cn(CCCN5CCOCC5)c5ccccc45)n3)c2c1`, the growth was 30.6% (inactive). `CCCCCCCCCCCCCCCCCCOc1ccccc1CC(=O)NCC[N+]1(C)CCCC1` was tested, and the growth was 53.4% (inactive). With `COC(=O)CCC(=O)C(=O)OC` the growth was -19.9% [10 mM] (active). For `COc1cc(C(=O)n2nc(N3CCN(C)CC3)c3cc(N)ccc32)cc(OC)c1OC`, the growth was 35.5% (inactive). In the case of `Fc1cc(F)cc(C(c2c[nH]c3ccccc23)c2c[nH]c3ccccc23)c1`, the growth is reported as 83.5% (inactive). In the case of `CC(=O)c1cc(O)c2ccccc2c1O`, the growth is reported as 78.5% (inactive). In the case of `CC1(C)c2[nH]c3ccccc3c2C[C@]2(C)[C@H]3CC=C4[C@@H]5C[C@@](C)(C(N)=O)CC[C@]5(C)CC[C@@]4(C)[C@]3(C)CC[C@@H]12`, the growth is reported as 56.8% (inactive). In the case of `Cn1cc(-c2csc(-c3c[nH]c4ccc(Br)cc34)n2)c2cnccc21`, the growth is reported as -92.7% (active). With `COc1ccc(C2=Nc3c/c(=C\c4c(O)[nH]c5ccc(Cl)cc45)ccc3=N2)cc1` the growth was 9.27% (active).
